The campaign covered roughly 46,000 compounds. About 430 (0.93%) were called active. Only a selection was taken, and actives are over-represented in it overall. A number with no mark means an inactive call. Rule as the data show it: active = normalized absorbance mostly below about 85% (no sharp cut-off); inactive = mostly above about 86%.
System: Vaccinia virus DNA polymerase (E9) processive complex
Experiment: vaccinia E9 polymerase processive synthesis inhibitors, primary screen, biochemical, absorbance (AID 493162)
Conditions: in vitro processive DNA synthesis, absorbance read-out; active compounds read low; concentration not given here

| Compound | normalized absorbance |
| --- | --- |
| c1ccc(-c2cc(NCC3CC3)n3cnnc3n2)cc1 | 98.2% |
| O=C(O)CCc1nnc2ccc(N3CCCC3)nn12 | 103% |
| O=C(Nc1ccc(-c2nc3ccccc3o2)cc1)c1ccc(Oc2ccccc2)cc1 | 100% |
| CCOc1ncccc1C(=O)Nc1cccc(C(F)(F)F)c1 | 102% |
| C/C(CCc1ccc2c(c1)OCO2)=N\N1C(=N)SC(C(=O)Nc2ccc(C(=O)O)cc2)CC1=O (stereo not given) | 100% |
| CCC(=O)Oc1ccc(Br)cc1/C=C1\Sc2ccccc2C1=O | 99.9% |
| CN(C)c1nc(NCc2ccccc2)nc(Nc2ccc(OC(F)(F)F)cc2)n1 | 100% |
| COc1ccc(/C=N/n2c(C)cc(C)cc2=O)cc1 | 100% |
| NC(=O)C(Cc1ccccc1)NC(=O)C12CC3CC(CC(C3)C1)C2 (stereo not given) | 72.6% |
| Cc1c(CNCCC2=CCCCC2)c(C(=O)O)c(C)n1Cc1cccc(Cl)c1 | 92% |
| CCn1c(CNC(C)=O)nc2ccccc21 | 101% |
| CN1CCc2ccccc2C1Cc1ccccc1NS(=O)(=O)c1cccc(C(F)(F)F)c1 (stereo not given) | 97.1% |
| CN1CCN(c2nc(NCC3CCCO3)c3ccccc3n2)CC1 (stereo not given) | 98.7% |
| Cc1nc2ccccc2nc1SCC(=O)O | 103% |
| C=CCSc1nc2ccccc2[nH]1 | 89.7% (active) |
| ClCc1csc(-c2ccccc2)n1 | 96.4% |
| COC(=O)CN1C(=O)c2cccnc2Oc2ccc(C)cc21 | 92% |
| OC1CCN(c2ncc(C(F)(F)F)cc2Cl)CC1 | 105% |
| Brc1ccccc1C1OCC2(CO1)COC(c1ccccc1Br)OC2 (stereo not given) | 100% |
| C[N+](C)(C)CCOC(=O)c1ccccc1 | 99.6% |
| CN(C(=O)COC(=O)c1cnc(Cl)c(Cl)c1)c1ccccc1 | 101% |
| Cc1ccc(-c2cn3nc(N4CCC(C(=O)NCCCN5CCCCC5)CC4)sc3n2)cc1 | 104% |
| CCN(CC)c1ccc(N=Cc2cccs2)cc1 | 99.2% |

| Compound | normalized absorbance |
| --- | --- |
| CSc1ncc(Cl)c(C(=O)N2CCN(c3cccc(Cl)c3)CC2)n1 | 95.5% |
| CCCn1c[n+](CC(=O)C(C)(C)C)c2ccccc21 | 101% |
| NNc1cccc(Cl)n1 | 78.5% (active) |
| Cc1nc2ccc(S(=O)(=O)NC(CC(C)C)C(=O)NC3CCCCCC3)cc2s1 (stereo not given) | 103% |
| O=C(NCCc1ccccc1)C(C(=O)c1ccccc1)n1ccccc1=O (stereo not given) | 104% |
| O=C1Cc2cc(S(=O)(=O)NCc3cccs3)ccc2N1 | 105% |
| Cn1c(NCc2ccccc2)nc2ccccc21 | 101% |
| Cc1ccc(NC(=O)/C=C/c2ccc(Br)o2)cc1 | 100% |
| CC(=O)Nc1ccc(C2N3CCCN23)cc1 (stereo not given) | 100% |
| CCOc1cccc(NC(=O)c2cc(=O)c3ccccc3o2)c1 | 100% |
| COC(=O)c1coc(-c2ccccc2)n1 | 102% |
| O=C(O)CCNC(=O)c1ccc2c(c1)OCCO2 | 102% |
| O=C(Nc1nc(-c2ccccc2)cs1)c1cccc(S(=O)(=O)N2CCCC2)c1 | 111% |
| CC(C)CNS(=O)(=O)C1CCS(=O)(=O)C1 (stereo not given) | 102% |
| CC(=O)Nc1ccc(N2C(=O)C=CC2=O)cc1 | 124% |
| CCN(CC)c1ccc(C=Nc2cc(C)cc(C)c2)cc1 | 100% |
| c1csc(Nc2nc3cc4c(cc3s2)OCO4)n1 | 96.8% |
| O=C(Nc1nccs1)c1cc(=O)c2ccccc2o1 | 101% |
| COc1ccc(C2=NS(=O)(=O)N(C)C(C(=O)N(C)Cc3ccccc3)=C2)cc1 | 86.6% |
| Cc1ccc2nc(Nc3ccccc3)cc(C)c2c1 | 100% |
| COc1ccc(C(=O)N2CCN(c3ccc(N4CCOCC4)nn3)CC2)cc1 | 101% |
| O=C(CCNS(=O)(=O)c1ccc2[nH]c(=O)ccc2c1)NC1CCCC1 | 103% |
| O=C(N/C(=C/c1ccccc1)P(=O)(O)c1ccccc1)c1ccccc1 | 98.3% |

| Compound | normalized absorbance |
| --- | --- |
| O=C1CN(C(=O)CCC(=O)c2ccc(F)cc2)c2ccccc2N1 | 101% |
| CCN1CCCC1CNC(=O)c1cc2c(=O)n(C)c3ccccc3c2n1C (stereo not given) | 51.4% (active) |
| Cc1ccc(NCC(O)c2ccc(Cl)cc2)cc1 (stereo not given) | 102% |
| COC(=O)c1c(NC(=O)c2ccc(OC)cc2)sc2c1CCN(C(C)C)C2 | 56.5% (active) |
| CC(=O)n1c(C=Nc2ccccc2)c(O)c2ccccc21 | 99.4% |
| Cc1cc(Nc2ccc(Cl)cc2)n2c(nc3ccccc32)c1C#N | 100% |
| COc1ccc(C2C(C#N)=C(N)OC(C)=C2C(=O)OCc2ccccc2)cc1 (stereo not given) | 102% |
| CCc1ccc(/C=C2\SC(=S)N(CCCC(=O)Nc3cccnc3)C2=O)cc1 | 99.7% |
| CNC(=O)CSc1nc2ccccc2[nH]1 | 99.5% |
| CCS(=O)c1nc2c(Br)cccc2[nH]1 (stereo not given) | 94.1% |
| CC(=Nc1ccc(N(C)C)cc1)C1=C(O)c2ccccc2C1=O | 103% |
| Cc1cc2cc(CNS(=O)(=O)N(C)C)ccc2n1C | 101% |
| Oc1ccccc1-c1nnc2n1CCC2 | 102% |
| CCc1ccccc1N1CC(c2nc3ccccc3[nH]2)CC1=O (stereo not given) | 90.4% |
| O=C1/C(=C/c2ccc(N3CCOCC3)cc2)CCc2ccccc21 | 100% |
| Cc1ccc2nc(C)c3c(c2c1)N(c1ccccc1)CC3 | 61.5% (active) |
| O=C(OCC(=O)N1CCCCCC1)c1ccc(Cl)nc1 | 106% |
| O=C(Nc1ccc2nc(SCC(=O)N3CCc4ccccc43)sc2c1)c1ccccc1Cl | 100% |
| CCOc1ccc(OCC)c(NC(=O)CCS(=O)(=O)c2ccc(C)cc2)c1 | 91.4% |
| O=C(NCc1ccccc1Cl)C1(c2ccccc2)CCCC1 | 97.8% |
| Cc1ccc2cccc(SCc3ccc(Br)cc3)c2n1 | 99.8% |
| Cc1nc(C)nc(N(Cc2ccccc2)Cc2ccccc2)n1 | 94.7% |
| O=C(Nc1nc(-c2ccc(Cl)s2)cs1)C1=COCCO1 | 98.9% |

| Compound | normalized absorbance |
| --- | --- |
| O=S(=O)(Cc1ccc(Cl)cc1)N1CCc2ccccc2C1 | 107% |
| COCCn1cc(C(=O)NC2CCCCCC2)c2c3ccccc3n(C)c2c1=O | 102% |
| CC(C)(C)c1cn2c3ccccc3nc2n1CCCO | 96.5% |
| CC[N+](C)(CC)CCC[n+]1c(-c2ccccc2)c2cc(N)ccc2c2ccc(N)cc21 | 8.9% (active) |
| CCNCC1Cc2ccccc2O1 (stereo not given) | 110% |
| COc1ccc(C2C=C(c3ccccc3)NC(=O)C2C#N)cc1 (stereo not given) | 94.4% |
| CCOC(=O)c1cnc2c(C)c(C)ccc2c1NCCCN(C)C | 39.1% (active) |
| CC(O)CNC(=O)c1sc2ccccc2c1Cl (stereo not given) | 95.9% |
| CC(=O)Nc1ccc2c(c1)CN(C1CCCCC1)CO2 | 89% |
| O=C(NCc1cccnc1)c1cc(-c2ccccn2)nc2ccccc12 | 102% |
| COc1ccc(NS(=O)(=O)c2ccc(Oc3c(C#N)cccc3C#N)cc2)cc1 | 104% |
| CC(C)Nc1nc(-c2ccccc2O)nc2ccccc12 | 102% |
| O=C(O)c1ccccc1-c1ccccc1C(=O)Nc1nccs1 | 70.1% |
| CCN1CCN(CCNC(=O)c2ccc3c(c2)NC(=O)/C(=C\c2cccc(Cl)c2)S3)CC1 | 79.8% |
| CC12CCC3C(CCC4CCCCC43C)C1C/C(=C\c1ccc[nH]1)C2=O (stereo not given) | 101% |
| C=CCn1c(-c2ccccc2)csc1=Nc1ccc(O)cc1 | 100% |
| O=C(NCCN1CCCc2ccccc21)c1cc(-c2cccs2)nc2ccccc12 | 96.3% |
| CC(C)Oc1cccc(NC(=O)Cc2ncc(C(F)(F)F)cc2Cl)c1 | 103% |
| C/C(C#N)=C(/N)c1ccccc1 | 104% |
| CCOc1ccc(S(=O)(=O)N2CCC(C)CC2)cc1 | 99% |
| CC(C)NC(=O)CN1C(=O)c2cccnc2Oc2ccccc21 | 102% |
